Only some compounds are listed: those with a hit (about 19% of all), similar ones and a draw of the others.
TDP1 cell CPT: qHTS for Inhibitors of human tyrosyl-DNA phosphodiesterase 1 (TDP1): qHTS in cells in presence of CPT | chicken DT40 Tdp1-/-;hTDP1 cells + 20 nM CPT, ATP luminescence, 48 h | Potency, µM (top dose mostly 46.2 µM), for the others: at the top dose activity change, negative = growth inhibition, hits mostly inhibitors | 420,000 tested, 12% active; also: potency is read from the fitted curve at half-maximal effect; % is scaled to controls: 0 for no effect and ±100 for the full control effect; nearly all actives have a fitted effect of over 55% in size
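Cell growth measured by CellTiter-Glo luminescence after a minimum 48 h, 37 C compound exposure with 20 nM CPT in Tdp1-knockout DT40 cells stably expressing hTDP1, seeded 400/well; qHTS titration format.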
IL-1B inflam inh: qHTS for Inhibitors of Inflammasome Signaling: IL-1-beta AlphaLISA Primary Screen | THP-1 LPS/ATP IL-1B secretion, AlphaLISA, 16 h; stronger effect = lower value | activity change, % at 57.5 µM | 360,000 tested, 4.7% active; in the data active = activity change below about -50%; inconclusive = mostly about -30% to -49%; also: % is scaled to controls: 0 for no effect and ±100 for the full control effect
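THP-1 cells pretreated 1 hr with compounds (up to 57.5 uM final), then stimulated with LPS (250 ng/mL final) plus ATP (1.25 mM final); secreted IL-1B measured by AlphaLISA after 16 hr, decreased signal indicating inhibition.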
ASM inhibitor: Inhibitors of Secretory Acid Sphingomyelinase (S-ASM): qHTS | 340,000 tested, 0.006% active | Potency, µM (highest dose often 57.5 µM), inactives show at the highest dose activity change, negative = inhibition, hits mostly inhibitors | AID 504937, 2011 | placental ASM, HMU-PC fluorogenic substrate, 60 min; also: potency is read from the fitted curve at half-maximal effect
Target sequence (P17405 47-631 limits assumed): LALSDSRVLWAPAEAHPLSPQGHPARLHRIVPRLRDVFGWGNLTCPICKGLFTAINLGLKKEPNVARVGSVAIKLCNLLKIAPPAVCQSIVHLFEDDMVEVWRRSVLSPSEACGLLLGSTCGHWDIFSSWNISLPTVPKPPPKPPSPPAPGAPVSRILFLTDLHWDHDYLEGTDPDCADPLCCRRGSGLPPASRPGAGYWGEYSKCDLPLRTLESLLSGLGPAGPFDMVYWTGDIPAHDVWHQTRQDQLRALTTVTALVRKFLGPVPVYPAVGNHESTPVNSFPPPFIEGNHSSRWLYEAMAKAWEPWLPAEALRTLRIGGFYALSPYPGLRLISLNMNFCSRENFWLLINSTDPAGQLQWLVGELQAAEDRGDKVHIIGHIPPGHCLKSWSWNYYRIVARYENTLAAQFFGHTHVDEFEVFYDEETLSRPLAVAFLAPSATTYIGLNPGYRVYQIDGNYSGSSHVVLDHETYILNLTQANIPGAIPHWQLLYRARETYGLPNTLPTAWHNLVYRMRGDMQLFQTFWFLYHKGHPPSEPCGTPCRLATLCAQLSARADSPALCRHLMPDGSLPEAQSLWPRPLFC
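Fluorogenic HMU-PC substrate (9 uM final) is turned over by placental ASM in 60 min at 37 C after a 10 min compound preincubation. Reaction ended by alkaline stop (pH 10), with fluorescence read at 386/447 nm.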
TGFb SMAD3 inh: qHTS for Inhibitors of TGF-b; HepG2 CAGA-GFP TGF-b/SMAD3 reporter, GFP fluorescence, 18 h; TGF-beta stimulated, 500 pg/mL final; Potency, µM (highest dose often 46.1 µM), for inactives: at the top dose activity, negative = inhibition, most hits filed as inhibitors; 410,000 tested, 1.2% active; AID 588855, 2011; also: potency is read from the fitted curve at half-maximal effect; % is scaled to controls: 0 for no effect and ±100 for the full control effect; nearly all actives have a fitted effect of over 65% in size
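Using HEPG2 CAGA-GFP reporter cells at 1000 cells/well, we pinned test compounds, stimulated with recombinant TGF-beta (500 pg/mL final) and measured total well GFP after 18 h.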
HepG2 viability: qHTS for Inhibitors of TGF-b: Cytotox Counterscreen | Potency, µM (top dose mostly 46.1 µM), for inactives: at the highest dose activity change, negative = cytotoxicity, most hits filed as cytotoxic | HepG2 CAGA-GFP viability, ATP luminescence, 18 h | 410,000 tested, 0.76% active | AID 588856, 2011; also: potency is read from the fitted curve at half-maximal effect
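CellTiter-Glo luminescence gave cytotoxicity after 18 hours at 37 degrees C. The cells were HepG2 CAGA-GFP in 1% FBS DMEM, stimulated with 500 pg/mL TGF-beta after compound addition. %Activity was normalised to no-cell wells (complete cell-killing) and DMSO (no toxicity), and curves were fitted and classified.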
TDP1 cell noCPT: qHTS for Inhibitors of human tyrosyl-DNA phosphodiesterase 1 (TDP1): qHTS in cells in absence of CPT | AID 686978, 2013 | DT40 Tdp1-/- hTDP1 cells, no CPT, ATP luminescence, 48 h | 420,000 tested, 15% active | Potency, µM (series often up to 46.2 µM), for inactives: at the highest dose activity change, negative = growth inhibition, most hits filed as inhibitors; also: potency is read from the fitted curve at half-maximal effect; % is scaled to controls: 0 for no effect and ±100 for the full control effect; nearly all actives have a fitted effect of over 55% in size
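No-CPT arm: Tdp1-/-;hTDP1 DT40 cells (400/well) plus compounds, incubated ≥48 hr at 37 °C. Readout CellTiter-Glo luminescence.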
Active calls of the source: *; u = inconclusive; x = not tested or not shown; [ ] = remark or other dose. Unless noted, calls follow the shape of the dose curve; as a rule, active = well fitted curve in the direction sought with a large enough effect; inconclusive = small, poorly fitted or top-dose-only effect, or another doubt; inactive = no such curve, though single readings can be large; an effect the other way counts as inactive or inconclusive.

SMILES	TDP1 cell CPT	IL-1B inflam inh	ASM inhibitor	TGFb SMAD3 inh	HepG2 viability	TDP1 cell noCPT
COc1ccc(OC)c(C2Nc3c(C)cc(C)cc3-c3cc(C)nn32)c1 (configuration not stated)	16.4µM*	x	x	u	-20.5%	20.6µM*
CCOc1ccc(C(C)NC(=O)Cc2ccccc2F)cc1OCC (configuration not stated)	1.7%	-1.2	1.9%	21.1%	10.5%	-10.4%
COc1ccc(/C=C(\C#N)C(=O)NCc2ccccc2)cc1O	-29.3%	-85.8*	-4.2%	-0.7%	-10.0%	-29.0%
O=c1[nH]c(-c2ccccc2)cs1	-29.7%	15.8	-2.2%	11.3%	-2.2%	-21.3%
CCN(CC)CCCNC(=O)c1oc2ccc(S(=O)(=O)N3CC(C)CC(C)C3)cc2c1C (configuration not stated)	u	-51.5*	-1.1%	0.0%	-65.1%	18.4µM*
CCCCCOc1ccc(OC(=O)c2ccncc2)cc1	11.6µM*	23.4	2.2%	-2.9%	5.7%	13µM*
CC1(C)O[C@@H]2C[C@H]3[C@@H]4CCC5=CC(=O)CC[C@]5(C)[C@@]4(F)[C@@H](O)C[C@]3(C)[C@]2(C(=O)CCl)O1	-7.8%	0.0	1.9%	28.4%	-2.2%	-22.0%
COc1ccc(-c2cc(=O)oc(-c3cccc(C)c3)n2)cc1	u	0.0	25.3%	-6.1%	-14.7%	18.4µM*
Cc1nc(C)n(CC(=O)N2CCOc3ccc(CN4CCN(C)C[C@@H]4c4ccccc4)cc3C2)n1	-8.8%[9.04 µM]	x	x	x	x	-16.2%
O=c1c2ccccc2n2c(-c3ccc(F)c(F)c3)nnc2n1CCc1ccccc1	u	x	x	-13.6%	-7.5%	u
O=C(OCC(=O)N1CCCCC1)c1ccc2ccccc2n1	5.2%	31.2	-0.5%	2.9%	-5.1%	-24.1%
COc1cc2c(cc1OC)CN(C(=O)COc1ccccc1C#N)CC2	20.6µM*	-73.6*	-0.4%	u	-41.0%	11.6µM*
Cc1ccc(-c2noc(-c3ccoc3C)n2)cc1	-23.1%	10.6	-2.4%	-3.2%	-14.7%	u
CC1(O)CCC(C(C)(C)O)CC1 (configuration not stated)	-0.3%	x	x	x	x	-6.3%
COc1ccc(/C=C2/CCc3ccccc3C2=O)cc1OC	u	-98.7*	0.4%	-28.6%	-29.8%	u
CC(C)C(OC(=O)c1nsc(Cl)c1Cl)C(=O)NCc1ccccc1 (configuration not stated)	-3.3%	-1.9	-2.1%	12.0%	-12.5%	-0.3%
CC(C)(CNC(=O)C1c2ccccc2-c2ccccc21)N1CCOCC1	9.1%	-67.7*	-1.2%	2.6%	3.5%	1.7%
CCOc1ccc(CSC(=N)N)cc1Cl	14.6µM*	-51.6*	3.6%	u	-35.4%	11.6µM*
CSc1ccccc1NC(=O)CN(C)C(=O)CNC(=O)c1ccc(Oc2ccccc2)cc1	u	46.2	x	-5.8%	-29.3%	u
Cc1ccc2nc(N(CCN(C)C)C(=O)/C=C/c3cccs3)sc2c1	u	u	-4.3%	-0.8%	-25.5%	16.4µM*
Cc1ccc(C)c(CN2C(=O)c3ccccc3Sc3ccc(C(=O)NCCCOC(C)C)cc32)c1	u	x	x	u	-24.3%	20.6µM*
COc1ccc(NC(=O)c2nc3nccc(C)n3n2)cc1S(=O)(=O)N1CCOCC1	-2.5%	16.1	2.6%	11.8%	-0.2%	-1.1%

Screening data deposited in PubChem by National Center for Advancing Translational Sciences (NCATS).
